Experimental data as given in PubChem BioAssay AID1159580 (chemical genetic matrix, 2015).
About 2,000 (36%) of roughly 5,500 compounds were called active. Roughly 18% stayed inconclusive and do not appear here. Rule as the data show it: active = normalized growth mostly below about 0.91 (no sharp cut-off); inconclusive = no clear call, values can overlap the other calls; inactive = mostly above about 0.92. The list shows a part of the results.

Assay: chemical genetic growth profiling, strain panel (AID 1159580);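 also: tested at 20 µM; growth read once vehicle control cultures reached saturation at 30 °C; 1 = growth at the plate median or of vehicle wells; lower values mean less growth of the strain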
Conditions: growth OD

Measured: normalized growth

OC1C(O)C(O)C(O)C(O)C1O (stereo not given)
inactive: S. cerevisiae deletion strains, locus YJR075W, strain HOC1, hits give low values 1 | S. cerevisiae deletion strains, locus YKL009W, strain mrt4, hits give low values 0.953 | S. cerevisiae deletion strains, locus YKL068W, hits give low values 0.973 | S. cerevisiae deletion strains, locus YKL085W, strain MDH1 (second series), hits give low values 0.97 | S. cerevisiae deletion strains, locus YKL085W, strain MDH1, hits give low values 0.97 | S. cerevisiae deletion strains, locus YKL160W, strain elf1, hits give low values 1 | S. cerevisiae deletion strains, locus YKL190W, strain CNB1, hits give low values 0.99 | S. cerevisiae deletion strains, locus YKR001C, strain vps1, hits give low values 0.982 | S. cerevisiae deletion strains, locus YKR026C, strain gcn3, hits give low values 0.997 | S. cerevisiae deletion strains, locus YKR091W, strain srl3, hits give low values 0.999 | S. cerevisiae deletion strains, locus YLL001W, strain dnm1, hits give low values 0.997 | S. cerevisiae deletion strains, locus YLL026W, hits give low values 1 | S. cerevisiae deletion strains, locus YLL041C, strain sdh2, hits give low values 0.996 | S. cerevisiae deletion strains, locus YLR027C, strain aat2, hits give low values 1 | S. cerevisiae deletion strains, locus YLR039C, strain RIC1, hits give low values 0.966 | S. cerevisiae deletion strains, locus YLR058C, strain SHM2, hits give low values 0.982 | S. cerevisiae deletion strains, locus YLR102C, strain apc9, hits give low values 0.994 | S. cerevisiae deletion strains, locus YLR113W, strain HOG1, hits give low values 0.964 | S. cerevisiae deletion strains, locus YLR221C, strain rsa3, hits give low values 1 | S. cerevisiae deletion strains, locus YLR258W, strain gsy2, hits give low values 0.998 | S. cerevisiae deletion strains, locus YLR262C, strain YPT6 (second series), hits give low values 1 | S. cerevisiae deletion strains, locus YLR262C, strain YPT6, hits give low values 0.962 | S. cerevisiae deletion strains, locus YLR268W, strain sec22, hits give low values 0.996 | S. cerevisiae deletion strains, locus YLR320W, strain mms22, hits give low values 0.998 | S. cerevisiae deletion strains, locus YLR330W, strain CHS5, hits give low values 0.995 | S. cerevisiae deletion strains, locus YLR342W, strain FKS1 (second series), hits give low values 1.04 | S. cerevisiae deletion strains, locus YLR342W, strain FKS1, hits give low values 0.995 | S. cerevisiae deletion strains, locus YLR357W, strain rsc2, hits give low values 0.988 | S. cerevisiae deletion strains, locus YLR370C, strain arc18, hits give low values 1 | S. cerevisiae deletion strains, locus YLR371W, strain rom2, hits give low values 0.976 | S. cerevisiae deletion strains, locus YLR384C, strain iki3, hits give low values 0.998 | S. cerevisiae deletion strains, locus YLR418C, strain cdc73, hits give low values 0.979 | S. cerevisiae deletion strains, locus YML016C, strain PPZ1, hits give low values 0.996 | S. cerevisiae deletion strains, locus YML032C, strain rad52, hits give low values 0.981 | S. cerevisiae deletion strains, locus YML120C, strain ndi1, hits give low values 1.01 | S. cerevisiae deletion strains, locus YML124C, strain tub3, hits give low values 0.985 | S. cerevisiae deletion strains, locus YMR058W, strain fet3, hits give low values 1 | S. cerevisiae deletion strains, locus YMR078C, strain ctf18, hits give low values 0.982 | S. cerevisiae deletion strains, locus YMR125W, strain sto1, hits give low values 0.991 | S. cerevisiae deletion strains, locus YMR129W, hits give low values 0.997 | S. cerevisiae deletion strains, locus YMR205C, strain PFK2, hits give low values 0.996 | S. cerevisiae deletion strains, locus YMR223W, strain ubp8, hits give low values 1.02 | S. cerevisiae deletion strains, locus YMR231W, strain pep5, hits give low values 1 | S. cerevisiae deletion strains, locus YMR263W, strain SAP30, hits give low values 0.99 | S. cerevisiae deletion strains, locus YMR307W, strain GAS1, hits give low values 1.03 | S. cerevisiae deletion strains, locus YNL067W, strain RPL9B, hits give low values 0.965 | S. cerevisiae deletion strains, locus YNL071W, strain lat1, hits give low values 1 | S. cerevisiae deletion strains, locus YNL153C, strain GIM3, hits give low values 0.972 | S. cerevisiae deletion strains, locus YNL183C, strain NPR1, hits give low values 0.984 | S. cerevisiae deletion strains, locus YNL209W, strain ssb2, hits give low values 0.997 | S. cerevisiae deletion strains, locus YNL233W, strain BNI4, hits give low values 0.996 | S. cerevisiae deletion strains, locus YNL248C, strain rpa49, hits give low values 0.99 | S. cerevisiae deletion strains, locus YNL250W, strain rad50, hits give low values 0.979 | S. cerevisiae deletion strains, locus YNL271C, strain bni1, hits give low values 0.984 | S. cerevisiae deletion strains, locus YNL298W, strain CLA4, hits give low values 0.991 | S. cerevisiae deletion strains, locus YNL307C, strain MCK1, hits give low values 0.984 | S. cerevisiae deletion strains, locus YNL322C, strain KRE1 (second series), hits give low values 1 | S. cerevisiae deletion strains, locus YNL322C, strain KRE1, hits give low values 0.993 | S. cerevisiae deletion strains, locus YNR049C, strain mso1, hits give low values 1 | S. cerevisiae deletion strains, locus YNR052C, strain pop2, hits give low values 0.989 | S. cerevisiae deletion strains, locus YOL006C, strain TOP1, hits give low values 0.938 | S. cerevisiae deletion strains, locus YOL012C, strain htz1 1.04 | S. cerevisiae deletion strains, locus YOL147C, strain pex11, hits give low values 0.994 | S. cerevisiae deletion strains, locus YOR001W, strain rrp6, hits give low values 1.01 | S. cerevisiae deletion strains, locus YOR061W, strain CKA2, hits give low values 0.974 | S. cerevisiae deletion strains, locus YOR069W, strain VPS5, hits give low values 0.997 | S. cerevisiae deletion strains, locus YOR070C, strain gyp1, hits give low values 1 | S. cerevisiae deletion strains, locus YOR080W, strain dia2, hits give low values 0.993 | S. cerevisiae deletion strains, locus YOR083W, strain WHI5, hits give low values 1 | S. cerevisiae deletion strains, locus YOR106W, strain vam3, hits give low values 1 | S. cerevisiae deletion strains, locus YOR136W, strain idh2, hits give low values 0.984 | S. cerevisiae deletion strains, locus YOR144C, strain elg1, hits give low values 0.987 | S. cerevisiae deletion strains, locus YOR184W, strain ser1, hits give low values 0.996 | S. cerevisiae deletion strains, locus YOR231W, strain MKK1, hits give low values 0.995 | S. cerevisiae deletion strains, locus YOR265W, strain rbl2, hits give low values 1 | S. cerevisiae deletion strains, locus YOR270C, strain vph1, hits give low values 1 | S. cerevisiae deletion strains, locus YOR290C, strain snf2, hits give low values 0.996 | S. cerevisiae deletion strains, locus YOR316C, strain cot1, hits give low values 0.979 | S. cerevisiae deletion strains, locus YPL051W, strain arl3, hits give low values 1.01 | S. cerevisiae deletion strains, locus YPL055C, strain LGE1, hits give low values 0.966 | S. cerevisiae deletion strains, locus YPL078C, strain atp4, hits give low values 1 | S. cerevisiae deletion strains, locus YPL106C, strain sse1, hits give low values 1 | S. cerevisiae deletion strains, locus YPL240C, strain hsp82, hits give low values 0.995 | S. cerevisiae deletion strains, locus YPL256C, strain CLN2, hits give low values 0.961 | S. cerevisiae deletion strains, locus YPR119W, strain clb2, hits give low values 0.993 | S. cerevisiae deletion strains, locus YPR141C, strain kar3, hits give low values 0.929 | S. cerevisiae deletion strains, locus YPR163C, strain tif3, hits give low values 0.991 | S. cerevisiae deletion strains, locus YPR167C, strain met16, hits give low values 0.985 | S. cerevisiae deletion strains, strain wtn01, hits give low values 0.993 | S. cerevisiae strains, strain wild type, hits give low values 0.994
